Results taken from the supplement of paper PMC11732987, “Enantioselective OTUD7B fragment discovery through chemoproteomics screening and high-throughput optimisation” (Communications Chemistry, 2025).

Columns and labels:
Experiment in all cases: log2 ratio of Biotin-Ahx-Ub-VS probe labelling (fragment/DMSO); higher = less target engagement (more negative = stronger competition), active = hit call of the paper (q ≤ 0.05, log2 ratio ≤ -1)
Details in all cases: compound concentration: 200 uM; treatment time: 3 h
USP34 = USP34 (UniProt Q70CQ2)
Method in brief: (§1)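 Fragment (200 µM) or vehicle was incubated for 3 h with triplicate HEK293T lysate samples of 495 µg, which were then treated with Biotin-Ahx-Ub-VS at 0.5 µM final for 1 h. Labelled DUBs were enriched on NeutrAvidin, digested with LysC and trypsin, and analysed by diaPASEF LC-MS/MS. Values are average log2 fragment/vehicle ratios from an unpaired t-test on global-median-normalised Spectronaut label-free quantities, using proteins with ≥2 unique peptides.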

USP36 = molecular target: T1, USP36 (UniProt Q9P275)
T1 sequence (whole entry): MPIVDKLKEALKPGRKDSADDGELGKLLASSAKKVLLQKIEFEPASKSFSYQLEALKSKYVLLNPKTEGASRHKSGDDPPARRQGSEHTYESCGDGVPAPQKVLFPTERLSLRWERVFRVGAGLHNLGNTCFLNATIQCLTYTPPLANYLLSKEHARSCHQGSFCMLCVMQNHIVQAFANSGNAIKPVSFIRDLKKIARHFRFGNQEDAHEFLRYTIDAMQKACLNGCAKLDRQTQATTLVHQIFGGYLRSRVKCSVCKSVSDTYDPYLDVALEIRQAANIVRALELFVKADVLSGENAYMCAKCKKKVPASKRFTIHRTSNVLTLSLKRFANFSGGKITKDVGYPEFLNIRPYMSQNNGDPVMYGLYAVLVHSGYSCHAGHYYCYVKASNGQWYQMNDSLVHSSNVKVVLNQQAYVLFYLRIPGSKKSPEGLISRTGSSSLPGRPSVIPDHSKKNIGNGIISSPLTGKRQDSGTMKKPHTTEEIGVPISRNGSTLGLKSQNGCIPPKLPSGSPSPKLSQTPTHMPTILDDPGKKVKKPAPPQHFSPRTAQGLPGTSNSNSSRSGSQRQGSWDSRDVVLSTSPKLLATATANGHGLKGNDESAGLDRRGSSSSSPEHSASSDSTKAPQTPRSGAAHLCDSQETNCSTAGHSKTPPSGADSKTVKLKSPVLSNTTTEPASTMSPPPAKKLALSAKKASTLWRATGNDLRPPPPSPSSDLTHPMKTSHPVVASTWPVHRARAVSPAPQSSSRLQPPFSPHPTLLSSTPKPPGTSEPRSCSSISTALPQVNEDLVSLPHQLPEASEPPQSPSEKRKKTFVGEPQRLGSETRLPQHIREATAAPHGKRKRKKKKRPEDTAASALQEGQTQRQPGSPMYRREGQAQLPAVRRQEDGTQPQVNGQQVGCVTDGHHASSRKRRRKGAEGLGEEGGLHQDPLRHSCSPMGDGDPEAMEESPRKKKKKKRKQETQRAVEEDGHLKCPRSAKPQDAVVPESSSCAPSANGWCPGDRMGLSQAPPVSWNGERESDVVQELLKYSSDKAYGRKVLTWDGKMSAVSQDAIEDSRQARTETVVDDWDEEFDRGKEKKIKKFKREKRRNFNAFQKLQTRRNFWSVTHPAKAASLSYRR
Method in brief: as §1

USP38 = molecular target: T2, USP38 (UniProt Q8NB14)
T2 sequence (whole entry): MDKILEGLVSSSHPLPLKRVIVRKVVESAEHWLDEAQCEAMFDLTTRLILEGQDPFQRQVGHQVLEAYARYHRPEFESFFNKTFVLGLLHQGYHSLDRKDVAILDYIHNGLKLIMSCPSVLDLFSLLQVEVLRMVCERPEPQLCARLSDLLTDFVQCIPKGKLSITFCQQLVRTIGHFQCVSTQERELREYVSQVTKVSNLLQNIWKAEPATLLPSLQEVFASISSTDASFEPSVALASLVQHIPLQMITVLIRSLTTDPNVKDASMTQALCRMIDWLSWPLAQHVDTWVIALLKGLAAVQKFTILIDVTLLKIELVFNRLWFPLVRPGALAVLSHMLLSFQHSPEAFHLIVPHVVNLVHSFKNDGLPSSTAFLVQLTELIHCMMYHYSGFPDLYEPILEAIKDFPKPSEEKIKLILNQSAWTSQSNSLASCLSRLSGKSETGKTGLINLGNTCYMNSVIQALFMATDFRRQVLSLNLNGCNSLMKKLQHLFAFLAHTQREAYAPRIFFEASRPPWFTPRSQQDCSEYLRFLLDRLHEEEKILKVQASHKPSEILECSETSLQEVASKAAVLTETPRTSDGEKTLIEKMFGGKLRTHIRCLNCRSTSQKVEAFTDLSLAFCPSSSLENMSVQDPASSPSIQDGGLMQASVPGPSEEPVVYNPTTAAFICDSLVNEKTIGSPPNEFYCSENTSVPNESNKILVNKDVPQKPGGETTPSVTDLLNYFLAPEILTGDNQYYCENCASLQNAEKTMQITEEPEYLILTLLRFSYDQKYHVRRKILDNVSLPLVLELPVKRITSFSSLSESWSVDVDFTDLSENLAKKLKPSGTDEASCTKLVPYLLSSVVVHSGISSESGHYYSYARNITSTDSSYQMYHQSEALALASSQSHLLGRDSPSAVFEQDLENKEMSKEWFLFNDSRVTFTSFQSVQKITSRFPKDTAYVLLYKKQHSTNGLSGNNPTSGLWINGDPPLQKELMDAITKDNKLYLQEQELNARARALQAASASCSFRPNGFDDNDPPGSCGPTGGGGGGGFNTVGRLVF
Method in brief: as §1

USP39 = molecular target: T3, USP39 (UniProt Q53GS9)
T3 sequence (whole entry): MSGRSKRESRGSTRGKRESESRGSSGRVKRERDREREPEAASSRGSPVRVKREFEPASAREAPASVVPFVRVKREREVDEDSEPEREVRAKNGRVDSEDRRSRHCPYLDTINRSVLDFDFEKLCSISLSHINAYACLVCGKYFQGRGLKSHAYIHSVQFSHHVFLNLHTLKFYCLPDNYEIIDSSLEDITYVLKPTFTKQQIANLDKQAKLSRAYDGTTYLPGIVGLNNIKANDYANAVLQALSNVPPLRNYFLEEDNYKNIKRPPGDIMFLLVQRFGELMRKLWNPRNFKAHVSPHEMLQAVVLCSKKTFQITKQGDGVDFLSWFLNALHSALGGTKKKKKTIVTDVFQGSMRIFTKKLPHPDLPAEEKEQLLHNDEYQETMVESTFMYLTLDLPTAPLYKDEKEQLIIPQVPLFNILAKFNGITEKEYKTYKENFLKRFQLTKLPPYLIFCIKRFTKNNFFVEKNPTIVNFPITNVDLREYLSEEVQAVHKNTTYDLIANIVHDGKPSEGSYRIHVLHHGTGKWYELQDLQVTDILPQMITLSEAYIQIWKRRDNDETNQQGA
Method in brief: as §1

USP4 = molecular target: T4, USP4 (UniProt Q13107)
T4 sequence (whole entry): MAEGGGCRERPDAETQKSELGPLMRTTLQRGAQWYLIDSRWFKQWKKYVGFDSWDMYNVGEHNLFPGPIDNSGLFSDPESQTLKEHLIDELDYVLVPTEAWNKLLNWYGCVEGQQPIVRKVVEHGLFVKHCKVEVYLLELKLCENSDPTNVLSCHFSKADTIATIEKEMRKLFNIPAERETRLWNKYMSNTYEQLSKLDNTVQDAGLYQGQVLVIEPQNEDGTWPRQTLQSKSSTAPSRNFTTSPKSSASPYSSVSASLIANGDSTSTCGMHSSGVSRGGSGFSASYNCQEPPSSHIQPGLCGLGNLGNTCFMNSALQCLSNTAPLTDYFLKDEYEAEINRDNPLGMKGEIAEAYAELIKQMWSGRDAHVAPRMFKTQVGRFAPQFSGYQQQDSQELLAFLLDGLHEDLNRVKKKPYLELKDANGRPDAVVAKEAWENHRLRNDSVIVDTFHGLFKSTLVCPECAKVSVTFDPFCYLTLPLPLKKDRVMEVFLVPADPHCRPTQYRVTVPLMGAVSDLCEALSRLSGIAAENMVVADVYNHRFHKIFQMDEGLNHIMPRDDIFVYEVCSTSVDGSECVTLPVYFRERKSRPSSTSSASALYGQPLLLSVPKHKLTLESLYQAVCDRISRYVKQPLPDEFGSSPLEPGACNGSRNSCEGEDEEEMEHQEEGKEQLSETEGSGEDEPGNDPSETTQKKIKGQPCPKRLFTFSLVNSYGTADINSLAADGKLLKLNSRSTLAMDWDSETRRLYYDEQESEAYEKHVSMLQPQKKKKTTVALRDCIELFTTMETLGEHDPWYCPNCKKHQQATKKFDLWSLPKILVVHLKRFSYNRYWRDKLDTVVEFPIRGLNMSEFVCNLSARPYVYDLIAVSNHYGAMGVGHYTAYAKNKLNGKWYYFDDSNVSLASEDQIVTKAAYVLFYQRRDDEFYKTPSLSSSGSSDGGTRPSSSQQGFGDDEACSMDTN
Method in brief: as §1

Measured: log2 ratio of Biotin-Ahx-Ub-VS probe labelling

Sequence of USP34 (Q70CQ2 whole entry, the tested form may be a part): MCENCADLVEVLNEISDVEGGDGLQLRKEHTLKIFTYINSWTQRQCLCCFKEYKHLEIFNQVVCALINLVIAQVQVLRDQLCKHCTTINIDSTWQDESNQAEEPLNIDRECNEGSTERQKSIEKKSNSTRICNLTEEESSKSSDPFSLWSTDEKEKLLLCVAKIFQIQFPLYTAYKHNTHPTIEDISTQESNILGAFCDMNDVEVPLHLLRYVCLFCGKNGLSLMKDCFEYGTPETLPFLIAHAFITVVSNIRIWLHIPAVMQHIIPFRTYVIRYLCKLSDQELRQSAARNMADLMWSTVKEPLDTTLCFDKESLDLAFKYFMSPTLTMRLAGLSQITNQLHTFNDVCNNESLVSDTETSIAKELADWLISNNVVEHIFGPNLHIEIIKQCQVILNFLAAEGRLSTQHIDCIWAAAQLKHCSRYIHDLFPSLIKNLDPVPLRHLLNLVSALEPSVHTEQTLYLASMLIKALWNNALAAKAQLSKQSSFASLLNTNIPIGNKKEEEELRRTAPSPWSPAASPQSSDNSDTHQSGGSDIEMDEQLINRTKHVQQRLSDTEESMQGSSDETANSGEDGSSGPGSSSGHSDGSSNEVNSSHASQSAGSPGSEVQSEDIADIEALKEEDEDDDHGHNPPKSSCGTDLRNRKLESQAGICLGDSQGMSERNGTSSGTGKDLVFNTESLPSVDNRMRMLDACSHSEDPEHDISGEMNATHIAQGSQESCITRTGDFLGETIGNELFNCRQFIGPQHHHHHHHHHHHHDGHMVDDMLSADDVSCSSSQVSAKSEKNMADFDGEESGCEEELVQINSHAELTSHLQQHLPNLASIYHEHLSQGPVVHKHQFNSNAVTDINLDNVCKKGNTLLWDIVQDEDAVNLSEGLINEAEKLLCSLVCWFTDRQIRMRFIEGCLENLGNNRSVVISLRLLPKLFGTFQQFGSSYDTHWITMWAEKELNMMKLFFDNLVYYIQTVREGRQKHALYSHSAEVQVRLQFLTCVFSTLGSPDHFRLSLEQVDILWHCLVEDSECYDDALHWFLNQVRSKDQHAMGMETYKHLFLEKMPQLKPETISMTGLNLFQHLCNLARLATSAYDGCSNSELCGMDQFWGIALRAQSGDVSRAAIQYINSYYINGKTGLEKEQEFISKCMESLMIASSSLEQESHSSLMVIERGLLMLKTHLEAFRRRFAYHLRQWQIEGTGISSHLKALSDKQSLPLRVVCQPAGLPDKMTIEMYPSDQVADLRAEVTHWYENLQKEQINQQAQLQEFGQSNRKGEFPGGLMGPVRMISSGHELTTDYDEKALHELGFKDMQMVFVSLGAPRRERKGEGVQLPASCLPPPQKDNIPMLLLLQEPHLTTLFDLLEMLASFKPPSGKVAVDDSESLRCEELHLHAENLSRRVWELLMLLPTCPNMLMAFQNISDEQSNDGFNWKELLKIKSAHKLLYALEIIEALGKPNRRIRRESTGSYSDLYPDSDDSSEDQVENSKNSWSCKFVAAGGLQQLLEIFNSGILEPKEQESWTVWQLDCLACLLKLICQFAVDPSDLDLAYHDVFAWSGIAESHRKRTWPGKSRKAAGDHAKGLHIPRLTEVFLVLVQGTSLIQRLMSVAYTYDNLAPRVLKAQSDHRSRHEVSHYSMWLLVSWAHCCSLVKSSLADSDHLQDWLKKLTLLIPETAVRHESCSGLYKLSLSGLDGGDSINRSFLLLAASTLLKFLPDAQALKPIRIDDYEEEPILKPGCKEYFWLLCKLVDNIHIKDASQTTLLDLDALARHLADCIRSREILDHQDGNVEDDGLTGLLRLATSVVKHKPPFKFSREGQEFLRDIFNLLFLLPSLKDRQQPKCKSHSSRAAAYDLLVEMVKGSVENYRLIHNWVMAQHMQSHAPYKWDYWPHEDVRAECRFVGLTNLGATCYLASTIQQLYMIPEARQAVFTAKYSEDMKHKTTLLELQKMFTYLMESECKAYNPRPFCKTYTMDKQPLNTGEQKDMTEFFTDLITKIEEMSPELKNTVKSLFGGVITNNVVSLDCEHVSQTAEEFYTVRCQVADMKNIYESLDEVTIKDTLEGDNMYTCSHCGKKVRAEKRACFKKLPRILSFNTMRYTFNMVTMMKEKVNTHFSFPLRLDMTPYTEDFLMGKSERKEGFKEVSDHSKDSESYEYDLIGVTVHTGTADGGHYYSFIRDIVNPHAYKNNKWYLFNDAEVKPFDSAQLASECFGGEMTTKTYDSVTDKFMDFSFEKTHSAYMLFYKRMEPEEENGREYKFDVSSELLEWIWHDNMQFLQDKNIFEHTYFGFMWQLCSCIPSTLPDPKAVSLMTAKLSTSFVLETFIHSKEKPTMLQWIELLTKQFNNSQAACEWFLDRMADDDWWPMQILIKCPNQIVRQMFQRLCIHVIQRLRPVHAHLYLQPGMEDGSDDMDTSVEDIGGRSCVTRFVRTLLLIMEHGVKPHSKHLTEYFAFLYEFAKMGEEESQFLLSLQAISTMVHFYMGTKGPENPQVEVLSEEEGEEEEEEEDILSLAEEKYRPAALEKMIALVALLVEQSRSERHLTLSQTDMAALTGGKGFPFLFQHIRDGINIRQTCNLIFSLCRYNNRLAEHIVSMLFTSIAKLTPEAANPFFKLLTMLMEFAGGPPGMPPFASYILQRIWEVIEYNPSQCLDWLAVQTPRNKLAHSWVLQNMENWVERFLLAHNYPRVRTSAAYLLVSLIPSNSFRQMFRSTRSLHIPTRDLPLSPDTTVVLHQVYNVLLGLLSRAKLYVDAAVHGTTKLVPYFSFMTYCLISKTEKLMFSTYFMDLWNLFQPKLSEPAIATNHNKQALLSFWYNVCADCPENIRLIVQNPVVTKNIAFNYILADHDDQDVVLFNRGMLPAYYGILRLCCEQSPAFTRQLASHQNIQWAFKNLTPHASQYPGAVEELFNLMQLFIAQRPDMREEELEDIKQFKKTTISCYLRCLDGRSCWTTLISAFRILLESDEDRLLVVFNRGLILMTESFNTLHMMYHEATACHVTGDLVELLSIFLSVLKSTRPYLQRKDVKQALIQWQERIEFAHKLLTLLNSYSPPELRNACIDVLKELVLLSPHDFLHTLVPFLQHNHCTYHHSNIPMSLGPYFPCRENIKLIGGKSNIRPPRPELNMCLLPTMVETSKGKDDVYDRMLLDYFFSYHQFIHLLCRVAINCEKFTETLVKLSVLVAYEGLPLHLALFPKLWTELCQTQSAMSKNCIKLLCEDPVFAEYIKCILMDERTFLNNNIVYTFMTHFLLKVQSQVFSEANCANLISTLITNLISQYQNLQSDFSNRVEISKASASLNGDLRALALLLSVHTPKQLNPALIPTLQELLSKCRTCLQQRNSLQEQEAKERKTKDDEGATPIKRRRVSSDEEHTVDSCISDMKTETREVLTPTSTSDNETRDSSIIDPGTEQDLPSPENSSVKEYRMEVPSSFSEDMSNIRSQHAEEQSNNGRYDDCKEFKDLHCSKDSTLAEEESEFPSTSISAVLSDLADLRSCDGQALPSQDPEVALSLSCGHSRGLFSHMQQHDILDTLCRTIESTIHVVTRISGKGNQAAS

Cl.Cn1nccc1C(NC(=O)CCl)c1ccccc1 (stereo not given)
inactive: USP34 -0.0966 | USP36 0.193 | USP38 -0.0261 | USP39 0.0185 | USP4 -0.116
